In PubChem BioAssay (NCATS):
Active and inactive are the calls of the source. Calls come from the whole dose curve.

Assays:
Assay in all cases: Confirmatory Screen for Target Class Profiling of Small Molecule Inhibitors of Methyltransferases (AID 1745852); for activity change, negative = inhibition: % is set by controls: 0 for no effect and ±100 for the full control effect
[1] = molecular target: Catechol O-methyltransferase (Homo sapiens) (UniProt P21964); settings: MTase-Glo luminescence, SAH detection, recombinant enzyme; measured here: COMT max response; stronger effect = lower value
Catechol O-methyltransferase (Homo sapiens), sequence (P21964 whole entry, looked up): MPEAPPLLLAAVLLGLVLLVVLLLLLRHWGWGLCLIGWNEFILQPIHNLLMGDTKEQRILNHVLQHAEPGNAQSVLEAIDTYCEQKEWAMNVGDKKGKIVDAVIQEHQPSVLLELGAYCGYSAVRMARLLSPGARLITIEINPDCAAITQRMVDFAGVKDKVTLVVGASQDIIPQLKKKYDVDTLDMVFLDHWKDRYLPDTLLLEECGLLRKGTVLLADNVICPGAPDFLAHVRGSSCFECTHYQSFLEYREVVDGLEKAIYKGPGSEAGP

[2] = molecular target: Guanidinoacetate N-methyltransferase (Homo sapiens) (UniProt Q14353); settings: MTase-Glo luminescence, SAH detection, recombinant enzyme; activity change, negative = inhibition: at 57.3 µM (top of the series) unless noted
[3] = molecular target: Nicotinamide N-methyltransferase (Homo sapiens) (UniProt P40261); settings: MTase-Glo luminescence, SAH detection, recombinant enzyme; measured here: NNMT max response; stronger effect = lower value
Nicotinamide N-methyltransferase (Homo sapiens), sequence (P40261 whole entry, looked up): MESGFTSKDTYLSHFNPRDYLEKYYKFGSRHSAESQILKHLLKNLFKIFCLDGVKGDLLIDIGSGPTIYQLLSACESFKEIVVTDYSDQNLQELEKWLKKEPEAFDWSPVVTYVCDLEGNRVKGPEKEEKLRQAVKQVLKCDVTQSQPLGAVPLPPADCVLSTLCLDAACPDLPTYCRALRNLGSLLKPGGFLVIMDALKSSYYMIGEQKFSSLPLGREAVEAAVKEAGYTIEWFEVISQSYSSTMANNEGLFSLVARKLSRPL

[4] = molecular target: Phenylethanolamine N-methyltransferase (Homo sapiens) (UniProt P11086); settings: MTase-Glo luminescence, SAH detection, recombinant enzyme; measured here: PNMT max response; stronger effect = lower value
Phenylethanolamine N-methyltransferase (Homo sapiens), sequence (P11086 whole entry, looked up): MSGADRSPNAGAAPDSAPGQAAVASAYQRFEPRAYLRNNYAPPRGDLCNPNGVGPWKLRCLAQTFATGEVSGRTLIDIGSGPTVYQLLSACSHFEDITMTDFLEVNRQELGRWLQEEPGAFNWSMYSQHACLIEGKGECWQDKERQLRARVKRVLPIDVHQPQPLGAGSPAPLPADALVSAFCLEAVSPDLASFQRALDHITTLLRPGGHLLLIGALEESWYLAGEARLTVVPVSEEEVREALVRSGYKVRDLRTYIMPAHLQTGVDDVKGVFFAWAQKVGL
Potency is the fitted concentration of half-maximal effect.

Row | SMILES | activity [1] | activity change, negative = inhibition [2] | activity [3] | activity [4] | Potency [2]
1 | C=C(C(=O)O)[C@H]1C[C@]2(C)C(=O)CC[C@]23O[C@H]1C[C@@H]3C | -84.1% | -1.21% | -2.06% | -0.38% | –
2 | C=C[C@H]1[C@H](O[C@@H]2O[C@H](CO)[C@@H](O)[C@H](OC(=O)/C=C/c3ccc(O)c(OC)c3)[C@H]2O)OC=C2C(=O)OCC[C@]21O | -63.6% | -8.69% [at 29.8 µM] | -4.35% | -4.62% | –
3 | CC(=O)OC1CC(=O)C2(C)C3CC4=C(OC(C)CC4=O)OC3(C)CCC2C1(C)C (stereo not given) | -40.9% | 0.0637% [at 29.8 µM] | -81.2% | 0.0652% | –
4 | C=C(C(=O)O)[C@@H]1CC[C@H](C)[C@@H]2CC(=O)C(C)=C2C1 | -63.8% | 1.33% | -2.63% | -9% | –
5 | C[C@@H]1O[C@@H](OC[C@H]2O[C@@H](OCc3ccccc3)[C@H](O)[C@@H](O)[C@@H]2O)[C@H](O)[C@H](O)[C@H]1O | -64.3% | -3.1% [at 29.8 µM] | -3.31% | -2.48% | –
6 | COc1cnc(-c2ccc(Cn3c(CC(C)(C)C(=O)O)c(SC(C)(C)C)c4cc(OC[C@@H]5Cc6ccccc6N5C(C)=O)ccc43)cc2)nc1 | -6.21% | -3.63% | -11.1% | -8.45% | –
7 | O=C(CCc1ccccc1)c1c(O)c([C@@H]2O[C@H](CO)[C@@H](O)[C@H](O)[C@H]2O)c(O)c([C@@H]2O[C@H](CO)[C@@H](O)[C@H](O)[C@H]2O)c1O | -89.3% | 2.13% [at 19.1 µM] | -0.132% | 4.21% | –
8 | CC(C)=C1CC2C(CCC2(C)O)C(C)(O)CC1=O (stereo not given) | -78.9% | 0% | 3.19% | 3.52% | –
9 | O=C(NCC(=O)N1CCCC1)Nc1ccc2ccccc2c1 | 1.31% | -10.4% | -23% | -8.32% | –
10 | CC1CCCCCCCc2cc(O)cc(O)c2C(=O)O1 (stereo not given) | -69.9% | – | -60.9% | -64.4% | 30.4 µM (active)
11 | O=C(/C=C/c1ccc(O)cc1)OC[C@@]1(O)C=C[C@@H]2C(C(=O)O)=CO[C@@H](O[C@@H]3O[C@H](CO)[C@@H](O)[C@H](O)[C@H]3O)[C@@H]21 | -58.3% | 0.0203% [at 29.8 µM] | -1.35% | 0.204% | –
12 | O=C(O)CCc1ccc(NCc2cccc3c2CCCN3CCOc2ccccc2)cc1F | -3.27% | -0.799% | -32.3% | -5.97% | –
13 | OC[C@H]1O[C@@H](OCCc2ccccc2)[C@H](O[C@@H]2OC[C@@H](O)[C@H](O)[C@H]2O)[C@@H](O)[C@@H]1O | -76.4% | 0% [at 29.8 µM] | 3.88% | -1.31% | –
14 | CC1(C)C2CCC1(C)C(OC(=O)C(O)(CC(=O)O)CC(=O)O)C2 (stereo not given) | -73.1% | 0% | 1.63% | 2.73% | –
15 | O=C(O)CC(CCc1ccccc1)OC1OC(CO)C(O)C(O)C1O (stereo not given) | -76.5% | -3.69% | -1.93% | -2.51% | –
16 | CC(C)c1cc2c(c(O)c1O)[C@@]13CCCC(C)(C)C1[C@@H](O)[C@@H]2OC3=O (stereo not given in full) | -82.4% | -4.37% | -4.78% | -0.254% | –
17 | CC(=O)NC(Cc1c[nH]c2ccccc(=O)c12)C(=O)O (stereo not given) | -73.7% | 0% | 3.04% | -0.114% | –
18 | C=CC(C)(O)CC/C=C(\C)COC1O[C@H](CO)[C@@H](O)[C@H](O)[C@H]1O (stereo not given in full) | -76.9% | -6.43% | -3.25% | -3.19% | –
19 | O=C(O)CC1CCC(c2ccc(-c3ccc(Nc4ccc(C(F)(F)F)nc4)cn3)cc2)CC1 (stereo not given) | -2.38% | 0.046% | -13.8% | -3.22% | –
20 | COc1ccc(CC(NC(C)=O)C(=O)O)cc1 (stereo not given) | -71.7% | 0% | 1.04% | -0.971% | –
21 | C=C1C(=O)O[C@@H]2CC(C)=C([C@@H](C)CCCOC(C)=O)[C@@H](O)[C@H]12 | -78.5% | 1.58% | -0.922% | -2.38% | –
22 | C/C(=C\CC/C(C)=C/CC[C@]1(C)CCc2cc(O)cc(C)c2O1)CC/C=C(\C)C(=O)O | -20.5% | 0% [at 29.8 µM] | -14.3% | -0.0782% | –
23 | COc1c2cc(c(O[C@@H]3O[C@H](CO)[C@@H](O)[C@H](O)[C@H]3O)c1OC)CCCCC(O)CCc1ccc(O)c-2c1 (stereo not given in full) | -87.3% | -7.96% [at 29.8 µM] | -5.32% | -8.72% | –
24 | N#Cc1cccc(-c2c[nH]c3ncnc(N4CCOCC4)c23)c1 | -74.9% | – | -64.5% | -72.3% | 24.1 µM (active)
25 | Nc1ncnc2c1ncn2[C@H]1O[C@@H](C(=O)N2CCN(CC(=O)Nc3cccc4c3CNC4=O)CC2)[C@H](O)[C@@H]1O | -12.8% | – | -14.5% | -35.1% | 21.5 µM (active)
